# Values joined by “and” are separate entries in the source; they are usually repeats but may differ in a detail not shown here. Equal entries are not always repeated. Screen size: about 5,500 compounds; about 2,000 (36%) were called active. Not shown: some 18% with an inconclusive outcome. Cut-off read from the data, not from the text of the source: active = normalized growth mostly below about 0.91 (no sharp cut-off); inconclusive = no clear call, values can overlap the other calls; inactive = mostly above about 0.92. The list shows a part of the results. A structure can be active in one record and inactive in another.
# Experiment: chemical genetic growth profiling, strain panel (AID 1159580);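 note: tested at 20 µM; growth read once vehicle control cultures reached saturation at 30 °C; 1 = growth at the plate median or of vehicle wells; lower values mean less growth of the strain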
# Conditions: S. cerevisiae deletion strains, growth OD
compound,measurement,setting,value
O=c1c2ccccc2[se]n1-c1ccccc1,normalized growth,"locus YAL013W, strain DEP1, stronger effect = lower value",0.0627 (active) and 0.948 (inactive)
same,normalized growth,"locus YAL021C, strain ccr4, stronger effect = lower value",0.0697 (active)
same,normalized growth,"locus YAL026C, strain drs2, stronger effect = lower value",0.0626 (active)
same,normalized growth,"locus YAL030W, strain snc1, stronger effect = lower value",0.057 (active)
same,normalized growth,"locus YAL040C, strain CLN3, stronger effect = lower value",0.981 (inactive)
same,normalized growth,"locus YBL061C, strain skt5, stronger effect = lower value",0.0616 (active)
same,normalized growth,"locus YBR009C, strain hhf1, stronger effect = lower value",0.067 (active)
same,normalized growth,"locus YBR021W, strain FUR4, stronger effect = lower value",0.0951 (active)
same,normalized growth,"locus YBR023C, strain chs3, stronger effect = lower value",0.0842 (active)
same,normalized growth,"locus YBR171W, strain sec66, stronger effect = lower value",0.927 (inactive)
same,normalized growth,"locus YBR229C, strain ROT2, stronger effect = lower value",1.02 (inactive)
same,normalized growth,"locus YBR231C, strain swc5, stronger effect = lower value",0.129 (active)
same,normalized growth,"locus YBR279W, strain paf1, stronger effect = lower value",0.0647 (active)
same,normalized growth,"locus YCL011C, strain gbp2, stronger effect = lower value",0.057 (active)
same,normalized growth,"locus YCL016C, strain dcc1, stronger effect = lower value",0.102 (active)
same,normalized growth,"locus YCL029C, strain bik1, stronger effect = lower value",0.873 (active)
same,normalized growth,"locus YCL061C, strain MRC1 (second series), stronger effect = lower value",0.952 (inactive)
same,normalized growth,"locus YCL061C, strain MRC1, stronger effect = lower value",0.0738 (active)
same,normalized growth,"locus YCL069W, strain vba3, stronger effect = lower value",0.0606 (active)
same,normalized growth,"locus YCR088W, strain abp1, stronger effect = lower value",0.0595 (active)
same,normalized growth,"locus YDL005C, strain med2, stronger effect = lower value",0.071 (active)
same,normalized growth,"locus YDL035C, strain GPR1, stronger effect = lower value",0.0537 (active)
same,normalized growth,"locus YDL040C, strain nat1, stronger effect = lower value",0.909 (active)
same,normalized growth,"locus YDL074C, strain BRE1, stronger effect = lower value",0.0969 (active)
same,normalized growth,"locus YDL101C, strain DUN1, stronger effect = lower value",0.869 (active)
same,normalized growth,"locus YDL134C, strain PPH21, stronger effect = lower value",0.0461 (active)
same,normalized growth,"locus YDL185W, strain tfp1, stronger effect = lower value",0.999 (inactive)
same,normalized growth,"locus YDL192W, strain arf1, stronger effect = lower value",0.0608 (active)
same,normalized growth,"locus YDR001C, strain nth1, stronger effect = lower value",0.0663 (active)
same,normalized growth,"locus YDR069C, strain doa4, stronger effect = lower value",0.0621 (active)
same,normalized growth,"locus YDR101C, strain arx1, stronger effect = lower value",0.437 (active)
same,normalized growth,"locus YDR137W, strain rgp1, stronger effect = lower value",0.754 (active)
same,normalized growth,"locus YDR150W, strain NUM1, stronger effect = lower value",0.0598 (active) and 0.956 (inactive)
same,normalized growth,"locus YDR159W, strain sac3, stronger effect = lower value",0.854 (active)
same,normalized growth,"locus YDR162C, strain NBP2, stronger effect = lower value",0.054 (active)
same,normalized growth,"locus YDR195W, strain ref2",1.46 [resistant] (active)
same,normalized growth,"locus YDR297W, strain sur2, stronger effect = lower value",0.06 (active)
same,normalized growth,"locus YDR318W, strain mcm21, stronger effect = lower value",0.0683 (active)
same,normalized growth,"locus YDR334W, strain swr1, stronger effect = lower value",0.0625 (active)
same,normalized growth,"locus YDR335W, strain msn5, stronger effect = lower value",0.574 (active)
same,normalized growth,"locus YDR363W, strain ESC2, stronger effect = lower value",0.988 (inactive)
same,normalized growth,"locus YDR388W, stronger effect = lower value",0.0602 (active)
same,normalized growth,"locus YDR392W, strain spt3, stronger effect = lower value",0.0762 (active)
same,normalized growth,"locus YDR502C, strain sam2, stronger effect = lower value",0.0635 (active)
same,normalized growth,"locus YEL003W, strain gim4, stronger effect = lower value",0.106 (active)
same,normalized growth,"locus YEL037C, strain rad23, stronger effect = lower value",0.0632 (active)
same,normalized growth,"locus YEL061C, strain CIN8 (second series), stronger effect = lower value",0.0621 (active)
same,normalized growth,"locus YEL061C, strain CIN8, stronger effect = lower value",0.0485 (active)
same,normalized growth,"locus YER002W, strain NOP16, stronger effect = lower value",0.999 (inactive)
same,normalized growth,"locus YER015W, strain faa2, stronger effect = lower value",0.0679 (active)
same,normalized growth,"locus YER016W, strain bim1, stronger effect = lower value",0.147 (active)
same,normalized growth,"locus YER110C, stronger effect = lower value",0.0784 (active)
same,normalized growth,"locus YER111C, strain swi4, stronger effect = lower value",0.937 (inactive)
same,normalized growth,"locus YER155C, strain BEM2 (second series), stronger effect = lower value",0.0943 (active)
same,normalized growth,"locus YER155C, strain BEM2, stronger effect = lower value",0.0677 (active)
same,normalized growth,"locus YER167W, strain BCK2, stronger effect = lower value",0.0545 (active)
same,normalized growth,"locus YFR010W, strain ubp6, stronger effect = lower value",0.07 (active)
same,normalized growth,"locus YGL078C, strain dbp3, stronger effect = lower value",0.0555 (active)
same,normalized growth,"locus YGL086W, strain mad1, stronger effect = lower value",0.062 (active)
same,normalized growth,"locus YGL167C, strain pmr1, stronger effect = lower value",0.0891 (active)
same,normalized growth,"locus YGL173C, strain kem1, stronger effect = lower value",0.0711 (active)
same,normalized growth,"locus YGL227W, strain vid30, stronger effect = lower value",0.0629 (active)
same,normalized growth,"locus YGL240W, strain doc1, stronger effect = lower value",0.0921 (active)
same,normalized growth,"locus YGL248W, strain PDE1, stronger effect = lower value",0.0477 (active)
same,normalized growth,"locus YGL253W, strain hxk2, stronger effect = lower value",0.0553 (active)
same,normalized growth,"locus YGR078C, strain PAC10, stronger effect = lower value",0.0595 (active) and 0.975 (inactive)
same,normalized growth,"locus YGR135W, strain pre9, stronger effect = lower value",0.0669 (active)
same,normalized growth,"locus YGR229C, strain SMI1, stronger effect = lower value",0.0625 (active) and 0.862 (inactive)
same,normalized growth,"locus YGR252W, strain gcn5, stronger effect = lower value",0.162 (active)
same,normalized growth,"locus YHR013C, strain ard1, stronger effect = lower value",0.11 (active)
same,normalized growth,"locus YHR027C, strain rpn1, stronger effect = lower value",0.0642 (active)
same,normalized growth,"locus YHR030C, strain SLT2, stronger effect = lower value",0.0507 (active) and 0.0959 (active)
same,normalized growth,"locus YHR079C, strain IRE1 (second series), stronger effect = lower value",0.65 (active)
same,normalized growth,"locus YHR079C, strain IRE1, stronger effect = lower value",0.12 (active)
same,normalized growth,"locus YHR094C, strain hxt1, stronger effect = lower value",0.0617 (active)
same,normalized growth,"locus YHR129C, strain ARP1, stronger effect = lower value",0.0594 (active)
same,normalized growth,"locus YHR142W, strain chs7, stronger effect = lower value",0.0813 (active)
same,normalized growth,"locus YHR200W, strain rpn10, stronger effect = lower value",0.0601 (active)
same,normalized growth,"locus YIL066C, strain RNR3, stronger effect = lower value",0.0543 (active)
same,normalized growth,"locus YIL073C, strain SPO22, stronger effect = lower value",0.114 (active)
same,normalized growth,"locus YIL125W, strain kgd1, stronger effect = lower value",0.0566 (active)
same,normalized growth,"locus YIR030C, strain dcg1, stronger effect = lower value",0.0629 (active)
same,normalized growth,"locus YJL092W, strain hpr5, stronger effect = lower value",0.0617 (active)
same,normalized growth,"locus YJL095W, strain BCK1 (second series), stronger effect = lower value",0.0731 (active)
same,normalized growth,"locus YJL095W, strain BCK1, stronger effect = lower value",0.12 (active) and 0.111 (active)
same,normalized growth,"locus YJL115W, strain asf1, stronger effect = lower value",0.0858 (active)
same,normalized growth,"locus YJL129C, strain trk1, stronger effect = lower value",0.769 (active)
same,normalized growth,"locus YJL134W, strain LCB3, stronger effect = lower value",0.0503 (active)
same,normalized growth,"locus YJL154C, strain vps35, stronger effect = lower value",0.0602 (active)
same,normalized growth,"locus YJL164C, strain tpk1, stronger effect = lower value",0.0617 (active)
same,normalized growth,"locus YJL166W, strain qcr8, stronger effect = lower value",0.0635 (active)
same,normalized growth,"locus YJL168C, strain set2, stronger effect = lower value",0.0616 (active)
same,normalized growth,"locus YJL187C, strain SWE1 (second series), stronger effect = lower value",0.907 (inactive)
same,normalized growth,"locus YJR043C, strain POL32, stronger effect = lower value",0.0678 (active)
same,normalized growth,"locus YJR066W, strain TOR1, stronger effect = lower value",0.883 (inactive)
